Pf growth 48h = P. falciparum growth inhibition at 48 hours (one generation). P. falciparum luciferase growth in erythrocytes, 48 h. Potency, µM (doses to about 28.7 µM), most hits filed as inhibitors. 310,000 compounds, 5.9% hits. AID 504832
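Compounds are pin-transferred into medium, infected erythrocytes (2% hematocrit, 0.1% parasitemia final) are added, and plates sit one parasite generation at 37 C in 5% CO2. Detection reagent is then added and luminescence measured.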
Shiga toxin inh = inhibitors of Shiga toxin in Vero cells; Vero cells, Shiga toxin protein synthesis inhibition reporter; inhibition, % at 38.7 µM; 290,000 compounds, 9.2% hits; AID 2315; in the data active means inhibition mostly above about 28%, no sharp cut-off; inactive means mostly below about 43%
CHX counter = counter-screen hit for Shiga toxin inhibitors, cycloheximide | cell reporter, cycloheximide protein synthesis inhibition counterscreen | max response, % | 300,000 compounds, 12% hits; in the data active means max response mostly above about 13%, no sharp cut-off; inactive means mostly below about 14%; further: read at 38.3 µM for the half of the compounds with a filed dose
NS1 function inh = blocks influenza NS1 protein function; Potency, µM (titrated, usually from 46.1 µM); AID 2326; 270,000 compounds, 0.4% hits; calls by dose curve; further: actives are rising curves; nearly all actives have a fitted effect of over 50% in size
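OD600 was taken as the measure of yeast growth restored by compound in an NS1-expressing S. cerevisiae strain. Cells had been washed out of glucose medium and diluted 1:100 into galactose -URA medium, pH 6.0.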
Pf growth 96h = inhibits malaria parasite growth, 96 h; P. falciparum luciferase reporter growth, 96 h; Potency, µM (series often up to 28.7 µM), usual class: inhibitors; 320,000 compounds, 6.9% hits
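Readout is luminescence from an integrated firefly luciferase in P. falciparum. Red cells, 2% hematocrit and 0.05% parasitemia final, were cultured with compound through two parasite generations (96 hours) at 37 C, 5% CO2.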
Large screens that a line does not name were inactive. Hits are enriched below; roughly 21% of the tested compounds scored in any of these assays. Unless noted, the call rests on the fitted dose curve; in most records, active means well fitted inhibition curve with a large enough effect; inconclusive means small, poorly fitted or top-dose-only effect, or another doubt; inactive means no such curve, though single readings can be large or run the other way.

COc1cc(C(=O)N(C)C2CCCCC2)ccc1OC1CCN(C(C)=O)CC1	Pf growth 96h inconclusive (no result: Shiga toxin inh)
CC(=O)Nc1ccc(NC(=O)C/C(C)=N/NC(=O)c2cccc3ccccc23)cc1	none
Cc1[nH]n(-c2ccccc2)c(=O)c1-c1cccc(Cl)c1	Pf growth 48h 1.7µM, Pf growth 96h 1.5µM
COc1ccc(NC(=O)c2cc3ccccc3cc2O)cc1	Pf growth 48h inconclusive, Shiga toxin inh 62, CHX counter 33, Pf growth 96h 8.3µM
CC1(C)Cc2ccccc2-c2nnc(SCC(=O)N3CCN(c4ccccc4)CC3)n21	none (no result: Pf growth 96h)
Cc1c(-c2ccccn2)c(=O)[nH]n1-c1ccc(F)cc1	CHX counter 28
O=C1CS/C(=N/N=C\c2ccn[nH]2)N1	Pf growth 96h 1.9µM
CN(C)S(=O)(=O)c1ccc(NC(=O)c2c(F)cccc2Cl)cc1	none
COc1cc(NC(=O)c2ccnc(N)c2)cc(C(=O)Nc2cccc(C(F)(F)F)c2)c1	Pf growth 48h 2.1µM, Pf growth 96h 1.9µM
Cc1cccc(-n2ccc(=O)c(C(=O)Nc3ccc(S(=O)(=O)Nc4onc(C)c4C)cc3)n2)c1	none
COc1cc2c(cc1OC)C(c1ccccc1O)N(C1CC(=O)N(c3ccccc3)C1=O)CC2 (centres undefined)	none (no result: Pf growth 96h)
O=C(Cc1ccccc1)Nc1c[nH]c(=O)[nH]c1=O	Pf growth 96h inconclusive
OC(CN1CCN(c2ccccn2)CC1)Cn1c2ccc(Cl)cc2c2cc(Cl)ccc21 (centres undefined)	Pf growth 48h 1.7µM (no result: Pf growth 96h)
O=C1NC(=O)N(Cc2ccco2)C(=O)/C1=C\c1cccn1CCOc1ccc(Cl)cc1	none
CCOC(=O)N1CCC(N(C(=O)Nc2ccc(CC)cc2)C(C)CC)CC1 (centres undefined)	CHX counter 14
O=C(NCC(c1ccc(F)cc1)N1CCOCC1)c1ccco1 (centres undefined)	none (no result: Shiga toxin inh, CHX counter, NS1 function inh)
Cc1c(C(=O)N(Cc2ccc(N(C)C)cc2)CC2CCCO2)oc2ccccc12 (centres undefined)	Pf growth 96h 4.1µM
COc1cc(NC(=O)c2c(F)c(F)c(F)c(F)c2F)c(OC)cc1Cl	none (no result: Pf growth 96h)
COc1ccc(C(=O)OC2CCN(C)CC2)cc1	Pf growth 96h inconclusive
CCn1c(SCC(=O)Nc2cc(OC)ccc2OC)nnc1C1CCCCC1	none
O=C(NC(=S)Nc1ccc(Br)cc1)C1CCC1	Shiga toxin inh 102.4, CHX counter 47.1, Pf growth 96h inconclusive
OC[C@@H](O)C(O)[C@H](O)[C@@H](O)CO (some centres undefined)	none (no result: Pf growth 48h, NS1 function inh, Pf growth 96h)
COc1ccc(C(C)(C)C)cc1NC(=O)COC(=O)CSCc1c(C)noc1C	none (no result: Shiga toxin inh, CHX counter, NS1 function inh)
CC(=O)Oc1ccccc1/C=C1\CCOC1=O	none (no result: Pf growth 48h)
CCN(Cc1ccccc1)C(=O)CCCOc1ccccc1	Shiga toxin inh 77, CHX counter 26
COc1ccc(C(=O)C[n+]2ccccc2/C=N/O)cc1	CHX counter 19, Pf growth 96h inconclusive
O=C(NC(=S)Nc1ccc(CN2CCOCC2)cc1)c1cc2ccccc2o1	none
COC(=O)C1=C(C)N(Cc2ccccc2)C(=NCc2cc(OC)c(OC)c(OC)c2)N[C@H]1CCc1ccccc1	Pf growth 48h 13µM, Pf growth 96h inconclusive
O=C(Nc1ccc(C(=O)c2ccccc2)cc1)c1ccccc1	Shiga toxin inh 148, CHX counter 56, Pf growth 96h inconclusive
CCOC(=O)c1cc(CC)sc1NC(=O)CC1Sc2ccc(C(F)(F)F)cc2NC1=O (centres undefined)	none
COc1ccc(C(C)(C)C)cc1NC(=O)Cn1cnnn1	Pf growth 48h inconclusive
C=CCn1c(SCC(=O)NCc2cccs2)nnc1C1CCCCC1	Pf growth 96h inconclusive
C[C@H](NC(=O)c1ccccc1Cl)C(=O)NCc1cccs1	none
CC1Sc2ccc(S(=O)(=O)CCC(=O)NCc3cccs3)cc2NC1=O (centres undefined)	Pf growth 96h inconclusive
c1ccc(-c2ccc(OCCCNC3CCCC3)cc2)cc1	Pf growth 48h 13µM
CCn1c(CCNC(=O)c2ccco2)nc2ccccc21	Pf growth 96h 9.28µM
COC(=O)N/N=C/c1cn(CCCOc2ccccc2)c2ccccc12	Shiga toxin inh 72, CHX counter 40
CN1CCN(S(=O)(=O)c2ccc(Sc3nnc(-c4cccs4)n3-c3ccccc3)nc2)CC1	Pf growth 48h 7.38µM, Pf growth 96h inconclusive
CCOC(=O)CNC(=O)CSc1nc2c(C)cccc2cc1CC	Pf growth 96h inconclusive
CCOc1cc(S(=O)(=O)N(Cc2ccccc2)Cc2ccccc2)c(OCC)cc1-n1cnnn1	Pf growth 48h inconclusive, Pf growth 96h 6.6µM
Cc1ncc(CO)c(CN)c1O	none (no result: Shiga toxin inh, CHX counter)
CN(C(=O)/C=C/c1cnc2ccccc2c1)C1CCCCC1	Shiga toxin inh 70, CHX counter 26 (no result: NS1 function inh)
Cc1ccc(NCc2nc3ccccc3n2C)c(C)c1	Shiga toxin inh 45, CHX counter 23
CN(C)S(=O)(=O)c1ccc(NC(=O)C2COc3ccccc3O2)cc1 (centres undefined)	CHX counter 11, Pf growth 96h inconclusive
COc1ccc(/C=N\NC(=O)COc2ccccc2Cl)cc1Cn1nc(C)cc1C	Pf growth 96h inconclusive
COc1ccc(-c2csc(NC(=O)Cn3nc(C)cc3C)n2)cc1	none (no result: Pf growth 96h)
COc1ccc(NC(=O)c2cc(-c3ccccc3)nc3c2c(C)nn3-c2ccccc2)c(OC)c1	Pf growth 48h inconclusive, Pf growth 96h inconclusive
COc1ccccc1C(=O)Nc1cccc(SC)c1	Shiga toxin inh 66, CHX counter 33
CC(C(=O)N1CCOCC1)(c1ccccc1)c1ccccc1	Pf growth 48h inconclusive
CCS(=O)(=O)c1nc(S(=O)(=O)c2ccc(Cl)cc2)c(N2CCC(O)CC2)s1	Pf growth 96h inconclusive
Cc1ccc2nc(C)cc(Nc3ccc([N+](=O)[O-])cc3)c2c1	Pf growth 48h 0.74µM, Pf growth 96h inconclusive (no result: NS1 function inh)
O=C(O)C1C2C=CC(C2)C1C(=O)NC1CCS(=O)(=O)C1 (centres undefined)	none
CCOC(=O)c1sc2nc(-c3ccccc3)ccc2c1N	Shiga toxin inh 67, CHX counter 92
O=C(NNc1nc2cc3c(cc2s1)OCO3)c1ccccc1	Shiga toxin inh 90.5, CHX counter 61.3
Cc1ccc(NC(=O)Cn2ccc([N+](=O)[O-])n2)cc1Cl	Pf growth 96h inconclusive (no result: NS1 function inh)
CCSC(C)CC1C/C(=N/O)c2c(CC)noc2C1 (centres undefined)	Pf growth 48h 15µM
O=C(Nc1ccc(Cl)c(S(=O)(=O)N2CCOCC2)c1)c1ccc(Cl)nc1	Pf growth 48h inconclusive, Pf growth 96h 7.4µM (no result: Shiga toxin inh, CHX counter, NS1 function inh)
CC1CCC(NC(=O)c2ccc(NC3=NC4CS(=O)(=O)CC4S3)cc2)CC1 (centres undefined)	none
Cc1cc(=O)oc2c3c(cc(OCC(=O)NC4CC4)c12)OC(C)(C)CC3	Pf growth 48h inconclusive, Pf growth 96h 15µM
Fc1cccc(Cl)c1CSc1nnnn1-c1ccc2c(c1)OCO2	none
CCCCCCCN1C(N(C)C)=NC[C@@H]1Cc1ccccc1	Pf growth 48h 4.7µM, Pf growth 96h inconclusive (no result: Shiga toxin inh, CHX counter, NS1 function inh)
